Source: PubChem BioAssay
ATXN viability: Viability Counterscreen for Primary qHTS for Inhibitors of ATXN expression. Potency, µM (top dose mostly 56.7 µM), hits mostly cytotoxic. actives 0.49% (n = 400,000). S2 cells (HEK-293 line with an ATXN2-luciferase reporter) viability, CellTiter-Fluor protease fluorescence, 24 h; also: potency is read from the fitted curve at half-maximal effect; nearly all actives have a fitted effect of over 40% in size
TGFb SMAD3 inh: qHTS for Inhibitors of TGF-b; Potency, µM (series often up to 46.1 µM), for the others: top-dose activity, negative = inhibition, actives largely listed as inhibitors; actives 1.2% (n = 410,000); HepG2 CAGA-GFP TGF-b/SMAD3 reporter, GFP fluorescence, 18 h; TGF-beta stimulated, 500 pg/mL final; also: potency is read from the fitted curve at half-maximal effect; % is scaled to controls: 0 for no effect and ±100 for the full control effect; nearly all actives have a fitted effect of over 65% in size
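GFP signal (ex488/em500-530) from TGF-beta-stimulated HEPG2 CAGA-GFP cells, 500 pg/mL final, 18 h at 37 degrees C in DMEM plus 1% FBS, normalized to unstimulated and DMSO-stimulated controls.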
HepG2 viability: qHTS for Inhibitors of TGF-b: Cytotox Counterscreen; HepG2 CAGA-GFP viability, ATP luminescence, 18 h; Potency, µM (top dose mostly 46.1 µM), without a hit: at the highest dose activity change, negative = cytotoxicity, hits mostly cytotoxic; actives 0.76% (n = 410,000); AID 588856, 2011; also: potency is read from the fitted curve at half-maximal effect
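HepG2 CAGA-GFP cells (1000/well, DMEM with 1% FBS) received compound, then TGF-beta at 500 pg/mL final, and were incubated 18 hours at 37 degrees C. Viability was read by CellTiter-Glo luminescence. Media-only wells were set as complete cell-killing and DMSO as no toxicity.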
IL-1B inflam inh: qHTS for Inhibitors of Inflammasome Signaling: IL-1-beta AlphaLISA Primary Screen; THP-1 LPS/ATP IL-1B secretion, AlphaLISA, 16 h; stronger effect = lower value; activity change, % at 57.5 µM; actives 4.7% (n = 360,000); AID 743279, 2014; in the data active = activity change below about -50%; inconclusive = mostly about -30% to -49%; also: % is scaled to controls: 0 for no effect and ±100 for the full control effect
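Secreted IL-1B measured by AlphaLISA bead assay after 16 h compound exposure of THP-1 cells; compounds (final up to 57.5 uM) added 1 h before LPS (250 ng/mL) and ATP (1.25 mM) stimulation; lower signal means less secretion.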
ATXN2 expr inh: Primary qHTS for Inhibitors of ATXN expression. HEK-293 ATXN2-luciferase reporter, luminescence, 24 h. Potency, µM (doses to about 57 µM), for inactives: at the top dose activity change, negative = inhibition, usual class: inhibitors. actives 0.72% (n = 360,000); also: potency is read from the fitted curve at half-maximal effect; % is scaled to controls: 0 for no effect and ±100 for the full control effect; nearly all actives have a fitted effect of over 55% in size
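qHTS (up to 57 uM final) was run with 24 h compound exposure of reporter cells at 37 °C. Each well was multiplexed: SteadyGlo luminescence measured ATXN2-luciferase expression after a fluorogenic Gly-Phe-AFC viability readout (25 uM final).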
An asterisk follows results filed as active; i = inactive; ? = inconclusive; . = no result given. Rows were chosen to be rich in hits. Some 5.7% of all compounds tested hit in one or more screens of this group. Unless noted, calls follow the shape of the dose curve; as a rule, active = well fitted curve in the direction sought with a large enough effect; inconclusive = small, poorly fitted or top-dose-only effect, or another doubt; inactive = no such curve, though single readings can be large; an effect the other way counts as inactive or inconclusive.

SMILES | ATXN viability | TGFb SMAD3 inh | HepG2 viability | IL-1B inflam inh | ATXN2 expr inh
O=C1Nc2ccc(Br)cc2C12NNc1ccccc1O2 (stereo not drawn) | 25µM* | -10% | -105% | -5 | ?
COc1ccc(Cn2ccnc2SCC(=O)Nc2ccc(C)cc2C)cc1 | . | ? | -6% | . | .
CCCC(=O)NCC(c1ccc2c(c1)OCO2)N1CCN(c2ccccc2)CC1 (stereo not drawn) | i | 11% | -1% | . | -1%
Cn1cc(CN2CCCC(C(=O)c3ccc(-c4ccccc4)c(F)c3)C2)cn1 (stereo not drawn) | i | -8% | 2% | -197* | .
COc1ccc(OCCn2cc(/C(N)=N/O)c3ccccc32)cc1 | i | -5% | -12% | -57* | -11%
Cc1ccc(NC2=C(Cl)C(=O)c3ccccc3C2=O)cc1 | . | ? | -6% | -14 | ?
O=C(CCCn1c(=O)c2ccccc2n(Cc2cccc(Cl)c2)c1=O)NCCc1ccc(Cl)cc1 | . | 0% | -23% | . | .
COc1ccc(C(C[N+](=O)[O-])C2(c3ccc(OC)c(OC)c3)C(=O)c3ccccc3C2=O)cc1 (stereo not drawn) | i | ? | 18µM* | -102* | 2%
C=CC[C@H](CC(=O)NCCO)C(=O)N[C@H](COC(=O)[C@@H](CC=C)CC(=O)OC(C)(C)C)Cc1c[nH]c2ccccc12 | i | 0% | -30% | 0 | 6%
CS(=O)(=O)N1CCc2cc(-c3csc(NC(=O)Cc4cccs4)n3)ccc21 | ? | ? | -35% | -65* | 18µM*
CCn1cc(CN2CCN(C)C(CCO)C2)c2ccccc21 (stereo not drawn) | i | 4% | -6% | 4 | -17%
CC(=O)OCCCNc1cc(Sc2nc3ccccc3s2)c2nonc2c1[N+](=O)[O-] | . | ? | -4% | ? | 16µM*
Cc1ccc(S(=O)(=O)c2ncccc2N)cc1 | i | 12% | 2% | 0 | .
O=C(/C=C/c1ccc(Br)cc1)NC1CCCCCC1 | ? | -5% | -14% | -11 | -12%
COc1ccc(CC(=O)Nc2ccc(-c3nc4ccccc4s3)c(C)c2)cc1OC | i | -1% | -17% | . | 9%
CCN(CC)/[N+]([O-])=N/OCOC(=O)C(C)c1ccc(CC(C)C)cc1 (stereo not drawn) | . | -12% | -9% | . | .
O=C(COc1cccc2c1CCN(Cc1ccc(Br)cc1)C2=O)N1CCOCC1 | i | -27% | -3% | -63* | -35%
CCCCC(O)/C=C(C)/C=C/C=C/C(=O)N1CCCC1=O (stereo not drawn) | i | . | . | . | 15%
Cc1c(C(=O)N2CCCCCC2)sc2ncnc(NCC3CCCO3)c12 (stereo not drawn) | i | . | . | . | .
COc1ccc2[nH]cc(C(=O)CNc3nccs3)c2c1 | . | 2% | 4% | . | .
CCOC(=O)C(CC)N1CCN(Cc2ccc(F)cc2)C(=O)C1=O (stereo not drawn) | i | -26% | 1% | . | 3%
Cc1cc2cc(CN(Cc3ccco3)C(=S)NCC3CCCO3)c(=O)[nH]c2cc1C (stereo not drawn) | i | -25% | -8% | -63* | -6%
COc1cc(OC)c(NC2=CC(=O)C(=O)c3ccccc32)cc1Cl | 18µM* | ? | 0% | ? | .
O=C(NCc1ccccc1)c1cc2ccc3cccnc3c2[nH]1 | . | -8% | -19% | . | .
Cc1cccc(Cn2ccc(NC(=O)c3ccc4c(c3)OCO4)n2)c1 | i | -7% | -9% | -52* | 7%
SMILES | ATXN viability | TGFb SMAD3 inh | HepG2 viability | IL-1B inflam inh | ATXN2 expr inh
Cc1ccc(/C=N/NC(=O)c2cc3c(ccc4ccccc43)o2)o1 | i | -19% | -18% | -61* | -8%
CCC(C)c1ccc(C(C)NC(=S)NCc2ccc(F)cc2)cc1 (stereo not drawn) | i | 18µM* | -23% | -80* | ?
COc1ccccc1Nc1sc(C(=O)c2ccc3c(c2)OCO3)c(N)c1S(=O)(=O)c1ccccc1 | i | 1% | -5% | . | -12%
Cn1ccc2c(-c3ccc(C(C)(C)C)cc3)cc3c(c21)C1CCC3O1 (stereo not drawn) | i | 11µM* | -39% | 8 | 52%
C=C(C)COc1ccc(-c2nc(N)ncc2Oc2ccc(OC)cc2)c(O)c1 | i | ? | 11µM* | 0 | -12%
CC1=C(C(=O)Nc2ccccc2)C(c2cccn2C)n2ncnc2N1 (stereo not drawn) | i | -8% | 0% | . | 9%
O=[N+]([O-])c1c(NCCCO)cc(N2CCCCCC2)c2nonc12 | ? | ? | -27% | 1 | -27%
C[C@@H](NC(=O)c1coc(=O)c(Br)c1)c1ccccc1 | ? | ? | 13µM* | -6 | ?
CCc1nc(NCc2ccc3c(c2)OCO3)c2oc3ccccc3c2n1 | i | 0% | -47% | 12 | -3%
FC(F)(F)c1cc(CCN2CCNC[C@@H]2CC2CCCCC2)cc(C(F)(F)F)c1 | . | ? | -100% | -101* | 22µM*
O=C1C=C(C2CCCCC2)C(=O)c2ccccc21 | i | -24% | -17% | 82 | -4%
COc1ccc(NC(=O)Cc2ccccc2)cn1 | i | 2% | -2% | 16 | -16%
CCCCCCCCCCCCCCCC[n+]1ccc(/C=N/O)cc1 | ? | ? | -113% | -100* | ?
COc1ccc(C(NC(=O)CN2C(=O)NC3(CCc4ccccc43)C2=O)c2ccc(OC)cc2)cc1 (stereo not drawn) | ? | -4% | -21% | -64* | 0%
NC(=O)N1N=C2/C(=C/c3ccccc3)CCCC2C1c1ccccc1 (stereo not drawn) | i | ? | -23% | -57* | -20%
CCOc1ccc(CNC(=O)CSc2c3c(nc4ccc(Cl)cc24)CCCC3)cc1 | . | -8% | -20% | . | .
Cc1ccc(C2=NN(CC(=O)NCCCN(CC(C)C)CC(C)C)C(=O)CC2)cc1 | . | -9% | -21% | . | .
CC(C)CCNC(=O)COC(=O)/C=C/c1ccc2ccccc2n1 | i | -12% | 31% | -59* | -11%
Cc1ccc(C)c(NC(=O)C(=O)NCCc2csc3nc(-c4ccccc4C)nn23)c1 | i | -3% | -18% | . | 3%
COc1cccc(C2c3[nH]c4ccccc4c3CCN2Cc2cccn2-c2ncccn2)c1 (stereo not drawn) | i | ? | -41% | -21 | -6%
Cc1nc(-c2ccc(OCC(C)C)c(C#N)c2)sc1C(=O)O | i | . | . | . | ?
CC(=O)Nc1ccc(C(=O)N2CCCC(n3cc(C(=O)NCC(C)C)nn3)C2)cc1 (stereo not drawn) | i | . | . | . | .
CCCc1nc2ccc(Br)cn2c1Cc1ccccc1OC | 22µM* | 16µM* | -49% | 2 | ?
